Reference: PubChem BioAssay AID1159580 (chemical genetic matrix, 2015)
The whole screen tested about 5,500 compounds, of which about 2,000 (36%) were called active. Roughly 18% stayed inconclusive and do not appear here. Rule as the data show it: active = normalized growth mostly below about 0.91 (no sharp cut-off); inconclusive = no clear call, values can overlap the other calls; inactive = mostly above about 0.92. The list shows a part of the results.

Assay: chemical genetic growth profiling, strain panel (AID 1159580);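 also: tested at 20 µM; growth read once vehicle control cultures reached saturation at 30 °C; 1 = growth at the plate median or of vehicle wells; lower values mean less growth of the strain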
Settings: growth OD

Measured: normalized growth

OCc1ccccc1O[C@@H]1O[C@H](CO)[C@@H](O)[C@H](O)[C@H]1O
inactive: S. cerevisiae deletion strains, locus YJR066W, strain TOR1, stronger effect = lower value 0.94 | S. cerevisiae deletion strains, locus YKL009W, strain mrt4, stronger effect = lower value 1.01 | S. cerevisiae deletion strains, locus YKL068W, stronger effect = lower value 0.98 | S. cerevisiae deletion strains, locus YKL085W, strain MDH1 (second series), stronger effect = lower value 0.973 | S. cerevisiae deletion strains, locus YKL085W, strain MDH1, stronger effect = lower value 0.973 | S. cerevisiae deletion strains, locus YKL160W, strain elf1, stronger effect = lower value 0.993 | S. cerevisiae deletion strains, locus YKL190W, strain CNB1, stronger effect = lower value 0.988 | S. cerevisiae deletion strains, locus YKR001C, strain vps1, stronger effect = lower value 0.985 | S. cerevisiae deletion strains, locus YKR026C, strain gcn3, stronger effect = lower value 1 | S. cerevisiae deletion strains, locus YKR091W, strain srl3, stronger effect = lower value 0.994 | S. cerevisiae deletion strains, locus YLL001W, strain dnm1, stronger effect = lower value 0.975 | S. cerevisiae deletion strains, locus YLL026W, stronger effect = lower value 0.999 | S. cerevisiae deletion strains, locus YLL041C, strain sdh2, stronger effect = lower value 0.991 | S. cerevisiae deletion strains, locus YLR027C, strain aat2, stronger effect = lower value 1 | S. cerevisiae deletion strains, locus YLR039C, strain RIC1, stronger effect = lower value 0.936 | S. cerevisiae deletion strains, locus YLR058C, strain SHM2, stronger effect = lower value 0.978 | S. cerevisiae deletion strains, locus YLR102C, strain apc9, stronger effect = lower value 0.99 | S. cerevisiae deletion strains, locus YLR113W, strain HOG1, stronger effect = lower value 1.01 | S. cerevisiae deletion strains, locus YLR221C, strain rsa3, stronger effect = lower value 0.991 | S. cerevisiae deletion strains, locus YLR258W, strain gsy2, stronger effect = lower value 0.977 | S. cerevisiae deletion strains, locus YLR262C, strain YPT6 (second series), stronger effect = lower value 0.997 | S. cerevisiae deletion strains, locus YLR262C, strain YPT6, stronger effect = lower value 0.929 | S. cerevisiae deletion strains, locus YLR268W, strain sec22, stronger effect = lower value 0.979 | S. cerevisiae deletion strains, locus YLR320W, strain mms22, stronger effect = lower value 0.999 | S. cerevisiae deletion strains, locus YLR330W, strain CHS5, stronger effect = lower value 0.989 | S. cerevisiae deletion strains, locus YLR342W, strain FKS1 (second series), stronger effect = lower value 1.06 | S. cerevisiae deletion strains, locus YLR342W, strain FKS1, stronger effect = lower value 0.995 | S. cerevisiae deletion strains, locus YLR357W, strain rsc2, stronger effect = lower value 1.02 | S. cerevisiae deletion strains, locus YLR370C, strain arc18, stronger effect = lower value 0.98 | S. cerevisiae deletion strains, locus YLR371W, strain rom2, stronger effect = lower value 0.994 | S. cerevisiae deletion strains, locus YLR384C, strain iki3, stronger effect = lower value 0.989 | S. cerevisiae deletion strains, locus YLR418C, strain cdc73, stronger effect = lower value 1.02 | S. cerevisiae deletion strains, locus YML016C, strain PPZ1, stronger effect = lower value 0.988 | S. cerevisiae deletion strains, locus YML032C, strain rad52, stronger effect = lower value 0.993 | S. cerevisiae deletion strains, locus YML120C, strain ndi1, stronger effect = lower value 1 | S. cerevisiae deletion strains, locus YML124C, strain tub3, stronger effect = lower value 0.992 | S. cerevisiae deletion strains, locus YMR058W, strain fet3, stronger effect = lower value 0.999 | S. cerevisiae deletion strains, locus YMR078C, strain ctf18, stronger effect = lower value 0.987 | S. cerevisiae deletion strains, locus YMR125W, strain sto1, stronger effect = lower value 0.976 | S. cerevisiae deletion strains, locus YMR129W, stronger effect = lower value 1 | S. cerevisiae deletion strains, locus YMR205C, strain PFK2, stronger effect = lower value 1.01 | S. cerevisiae deletion strains, locus YMR223W, strain ubp8, stronger effect = lower value 1.05 | S. cerevisiae deletion strains, locus YMR231W, strain pep5, stronger effect = lower value 0.992 | S. cerevisiae deletion strains, locus YMR263W, strain SAP30, stronger effect = lower value 0.992 | S. cerevisiae deletion strains, locus YMR307W, strain GAS1, stronger effect = lower value 1.06 | S. cerevisiae deletion strains, locus YNL067W, strain RPL9B, stronger effect = lower value 0.968 | S. cerevisiae deletion strains, locus YNL071W, strain lat1, stronger effect = lower value 0.999 | S. cerevisiae deletion strains, locus YNL153C, strain GIM3, stronger effect = lower value 0.951 | S. cerevisiae deletion strains, locus YNL183C, strain NPR1, stronger effect = lower value 0.944 | S. cerevisiae deletion strains, locus YNL209W, strain ssb2, stronger effect = lower value 0.974 | S. cerevisiae deletion strains, locus YNL233W, strain BNI4, stronger effect = lower value 0.974 | S. cerevisiae deletion strains, locus YNL248C, strain rpa49, stronger effect = lower value 0.986 | S. cerevisiae deletion strains, locus YNL250W, strain rad50, stronger effect = lower value 0.99 | S. cerevisiae deletion strains, locus YNL271C, strain bni1, stronger effect = lower value 0.98 | S. cerevisiae deletion strains, locus YNL298W, strain CLA4, stronger effect = lower value 0.994 | S. cerevisiae deletion strains, locus YNL307C, strain MCK1, stronger effect = lower value 0.986 | S. cerevisiae deletion strains, locus YNL322C, strain KRE1 (second series), stronger effect = lower value 0.997 | S. cerevisiae deletion strains, locus YNL322C, strain KRE1, stronger effect = lower value 0.991 | S. cerevisiae deletion strains, locus YNR049C, strain mso1, stronger effect = lower value 0.978 | S. cerevisiae deletion strains, locus YNR052C, strain pop2, stronger effect = lower value 0.998 | S. cerevisiae deletion strains, locus YOL006C, strain TOP1, stronger effect = lower value 0.957 | S. cerevisiae deletion strains, locus YOL012C, strain htz1 1.27 | S. cerevisiae deletion strains, locus YOL147C, strain pex11, stronger effect = lower value 1 | S. cerevisiae deletion strains, locus YOR001W, strain rrp6, stronger effect = lower value 0.998 | S. cerevisiae deletion strains, locus YOR061W, strain CKA2, stronger effect = lower value 0.956 | S. cerevisiae deletion strains, locus YOR069W, strain VPS5, stronger effect = lower value 0.995 | S. cerevisiae deletion strains, locus YOR070C, strain gyp1, stronger effect = lower value 0.995 | S. cerevisiae deletion strains, locus YOR080W, strain dia2, stronger effect = lower value 0.991 | S. cerevisiae deletion strains, locus YOR083W, strain WHI5, stronger effect = lower value 0.999 | S. cerevisiae deletion strains, locus YOR106W, strain vam3, stronger effect = lower value 0.977 | S. cerevisiae deletion strains, locus YOR136W, strain idh2, stronger effect = lower value 0.988 | S. cerevisiae deletion strains, locus YOR144C, strain elg1, stronger effect = lower value 0.99 | S. cerevisiae deletion strains, locus YOR184W, strain ser1, stronger effect = lower value 0.991 | S. cerevisiae deletion strains, locus YOR231W, strain MKK1, stronger effect = lower value 1.01 | S. cerevisiae deletion strains, locus YOR265W, strain rbl2, stronger effect = lower value 1 | S. cerevisiae deletion strains, locus YOR270C, strain vph1, stronger effect = lower value 0.918 | S. cerevisiae deletion strains, locus YOR290C, strain snf2, stronger effect = lower value 0.99 | S. cerevisiae deletion strains, locus YOR316C, strain cot1, stronger effect = lower value 0.975 | S. cerevisiae deletion strains, locus YPL051W, strain arl3, stronger effect = lower value 0.98 | S. cerevisiae deletion strains, locus YPL078C, strain atp4, stronger effect = lower value 0.992 | S. cerevisiae deletion strains, locus YPL106C, strain sse1, stronger effect = lower value 0.991 | S. cerevisiae deletion strains, locus YPL240C, strain hsp82, stronger effect = lower value 0.985 | S. cerevisiae deletion strains, locus YPL241C, strain CIN2, stronger effect = lower value 0.994 | S. cerevisiae deletion strains, locus YPL256C, strain CLN2, stronger effect = lower value 1.03 | S. cerevisiae deletion strains, locus YPR119W, strain clb2, stronger effect = lower value 0.98 | S. cerevisiae deletion strains, locus YPR141C, strain kar3, stronger effect = lower value 0.973 | S. cerevisiae deletion strains, locus YPR163C, strain tif3, stronger effect = lower value 0.992 | S. cerevisiae deletion strains, locus YPR167C, strain met16, stronger effect = lower value 0.997 | S. cerevisiae deletion strains, strain wtn01, stronger effect = lower value 1.01 | S. cerevisiae strains, strain wild type, stronger effect = lower value 0.979
